# About 1,800 (0.62%) of roughly 290,000 compounds were called active. Cut-off read from the data, not from the text of the source: active = inhibition above about 50%; inactive = the rest. Shown is part of a subset that was picked to be rich in actives.
# Experiment: inhibition of NOD2-driven NF-kB reporter – cell-based, luminescence, uHTS, HEK293 (AID 1566)
# Settings: HEK293 NOD2/NF-kB luciferase reporter, at 4 µM, active compounds read high
row,Structure (SMILES),inhibition
1,C=CCn1c(O)c(/C(C)=N/NC(=S)Nc2ccccc2)c(=O)[nH]c1=O,10.8% (inactive)
2,CC(=O)OC1CC[C@]2(C#N)[C@H]3CC[C@]4(C)[C@H](C5C=CC(=O)O5)CCC4(O)C3CCC2(O)C1 (stereo not given in full),75% (active)
3,O=c1[nH]c(=O)n(CCC2=CCCCC2)c(O)c1/C=N/Nc1cccc2ccccc12,33.9% (inactive)
4,COc1ccc(CNCCc2ccc(Cl)cc2Cl)cc1,-27.6% (inactive)
5,COc1ccc(CNCCc2c(C)[nH]c3ccc(OC(F)(F)F)cc23)c(OC)c1,57.8% (active)
6,Cc1c(C(=O)N2CCC3(CC2)OCCO3)oc2ccc(S(=O)(=O)N3CCOCC3)cc12,9.5% (inactive)
7,CN(C)C(=O)Oc1ccc2c(c1)O/C(=C\c1ccc(Cl)cc1)C2=O,-16.2% (inactive)
8,CC(C(=O)c1ccc(Cl)cc1Cl)n1cncn1 (stereo not given),-37.6% (inactive)
9,CCn1c(O)c(C=Nc2ccc(N3CCOCC3)cc2)c(=O)n(CC)c1=S,22.7% (inactive)
10,NC(=S)c1cn(C2OC(CO)C(O)C2O)c2ncnc(N)c12 (stereo not given),69.1% (active)
11,COc1ccccc1/C=C1\C(=O)NC(=S)N(c2ccccc2)C1=O,11.6% (inactive)
12,C[C@@H]1CC[C@H]2[C@@H](C)C(=O)O[C@@H]3O[C@@]4(C)CC[C@@H]1[C@]32OO4,9% (inactive)
13,CC1(c2ccc(Cl)cc2Cl)OCC(Cn2cncn2)O1 (stereo not given),60.3% (active)
14,COc1cc2c(cc1OC)C(C(=O)N(C)C1CCCCC1)C1CCCCN1C2=O (stereo not given),9.9% (inactive)
15,Cc1ccc(N2C(=O)NC(=O)/C(=C\c3ccc([N+](=O)[O-])o3)C2=O)cc1,10.6% (inactive)
16,Cc1nn(Cc2ccccc2Cl)c(C)c1C(=O)NC1CCCc2ccccc21 (stereo not given),20.5% (inactive)
17,O=c1cc(CN2CCNCC2)nc2sccn12,8.2% (inactive)
18,COc1ccc(C2=NS(=O)(=O)N(C)C(C(=O)N3CCC4(CC3)OCCO4)=C2)cc1OC,8.1% (inactive)
19,CCn1nc(-c2cccs2)nc2c(=O)n(C)c(=O)nc1-2,72.1% (active)
20,C=C(CC1CC(O)[C@]2(C)OC3CC4OC5C[C@]6(C)O[C@]7(C)CCC8OC9C[C@]%10(C)OC%11C(C)=CC(=O)OC%11CC%10OC9C[C@@H](C)C8OC7CC6O[C@]5(C)C/C=C\C4OC3CC2O1)C(=O)O (stereo not given in full),12.8% (inactive)
21,CC12CC[C@H]3[C@@H](CCC4(O)C[C@H](O)CCC34/C=N/NC(=O)c3ccccc3O)C1(O)CCC2C1=CC(=O)OC1 (stereo not given in full),17.2% (inactive)
22,C[C@H]1[C@H](OC(=O)CCC(=O)NCc2ccc(C(=O)O)cc2)O[C@@H]2O[C@@]3(C)CC[C@H]4[C@H](C)CC[C@@H]1C24OO3,26.4% (inactive)
23,CCCC1COC(Cn2cncn2)(c2ccc(Cl)cc2Cl)O1 (stereo not given),5.9% (inactive)
24,CCCCNS(=O)(=O)c1ccc(OCC(=O)N2CCN(Cc3ccc4c(c3)OCO4)CC2)cc1,51.1% (active)

row,Structure (SMILES),inhibition
1,CCCCn1c(O)c(C(C)=NCCN2CCOCC2)c(=O)[nH]c1=O,2.3% (inactive)
2,CC(=O)Nc1cc(C(=O)N2CCC3(CC2)OCCO3)ccc1S(=O)(=O)c1ccc(Cl)cc1,6.8% (inactive)
3,Cc1cccc(-n2c(O)c(C=NCCN3CCNCC3)c(=O)[nH]c2=S)c1,-4.3% (inactive)
4,O=[N+]([O-])c1ccccc1CN1CC=C(c2ccc(F)cc2)CC1,-15.5% (inactive)
5,Cc1nc2ccc(Cl)cc2c(=O)n1-c1cccc(Cl)c1,-2.1% (inactive)
6,Nc1cc2nc3ccccc3nc2cc1N,-1.6% (inactive)
7,COc1ccc(C(=O)N/N=C/C23CC[C@@H](O)CC2(O)CC[C@@H]2[C@@H]3CCC3(C)C(C4=CC(=O)OC4)CCC23O)cc1 (stereo not given in full),27.3% (inactive)
8,CN1CC(C(=O)c2ccc([N+](=O)[O-])cc2)C(c2ccc(Cl)cc2)C1 (stereo not given),16.2% (inactive)
9,CCCCn1c(=O)c(C(=O)Nc2ccccc2N)c(O)c2ccccc21,2.4% (inactive)
10,Cc1c(C(=O)Nc2ccccc2)cc(-c2ccccc2)n1CCCN1CCOCC1,8.6% (inactive)
11,CC(C)CCOP(N)(=O)Oc1ccccc1 (stereo not given),-6.2% (inactive)
12,Cc1ccsc1-c1nc(CSCC(=O)N2CCC3(CC2)OCCO3)c(C)o1,11.3% (inactive)
13,CCOc1ccc(-c2cc(C)[n+](CCO)c(-c3ccc(OCC)cc3)c2)cc1,0.3% (inactive)
14,Clc1ccccc1NC1=NCCCS1,-11.5% (inactive)
15,O=C(Nc1ccc(OC(=O)N2CCCCC2)cc1)N1CCOCC1,62.5% (active)
16,O=C(COc1ccc2ccc(=O)oc2c1)N1C[C@H]2C[C@@H](C1)c1cccc(=O)n1C2,-2.7% (inactive)
17,Cc1oc(-c2cccs2)nc1CSCC(=O)N1CCC2(CC1)OCCO2,57.1% (active)
18,Cc1[nH]c2ccc(OC(F)(F)F)cc2c1CCNCc1ccc(Cl)cc1,2.1% (inactive)
19,N=C1C(c2ccccc2)=C(O)CN1Cc1ccco1,8.2% (inactive)
20,CCOc1ccc(-n2c(-c3cccs3)nc3ccccc3c2=O)cc1,21.3% (inactive)
21,CCC(=O)Nc1cc(C(=O)N2CCC3(CC2)OCCO3)ccc1S(=O)(=O)c1ccc(C)cc1,0.8% (inactive)
22,CCNC(=O)[C@H]1O[C@@H](n2cnc3c(N)ncnc32)[C@H](O)[C@@H]1O,-24.1% (inactive)
23,C=CCn1c(O)c(C(C)=NC2CC2)c(=O)[nH]c1=O,4.6% (inactive)
24,C[C@H]1O[C@@H](OC2CC[C@]3(C=O)[C@H]4CC[C@]5(C)[C@@H](C6=CC(=O)OC6)CC[C@]5(O)[C@@H]4CC[C@]3(O)C2)CC2OC(C)(C)OC21 (stereo not given in full),73% (active)

row,Structure (SMILES),inhibition
1,O=C(CCNC(=O)N1C[C@H]2C[C@@H](C1)c1cccc(=O)n1C2)Nc1cccc(Cl)c1,13.1% (inactive)
2,Cn1cccc1CN1CCN(C(=O)COc2ccccc2)CC1,16.7% (inactive)
3,FC(F)(F)c1cccc(C2NCc3ccccc3-n3cccc32)c1 (stereo not given),9.8% (inactive)
4,Cc1ccc(CN2CCN(CC(=O)N3CCC4(CC3)OCCO4)C2=O)cc1,-1.6% (inactive)
5,O=c1[nH]c(=O)n(CCC2=CCCCC2)c(O)c1/C=N/Nc1ccccc1,15.6% (inactive)
6,CNc1ccc2nc3ccccc3[n+](C)c2c1,54.7% (active)
7,CC1CCCN(c2ccc(C(=O)N3CCC4(CC3)OCCO4)cc2[N+](=O)[O-])C1 (stereo not given),15.8% (inactive)
8,Cn1ncnc2c(=O)n(C)c(=O)nc1-2,45.4% (inactive)
9,COCCN1C(=O)NC(=O)/C(=C\c2ccc(Br)cc2)C1=O,0.7% (inactive)
10,Cc1ccc2cccc(OC(=O)N(C)c3ccccc3)c2n1,5.1% (inactive)
11,COc1ccc2[nH]c(C)c(CCNCc3cc(OC)c(OC)c(OC)c3)c2c1,6.9% (inactive)
12,CCOc1cccc(=NC2CCCCC2)c2c(C)n(C)c(C)c12,27% (inactive)
13,CCOc1ccc(N2C(=O)NC(=O)/C(=C/c3cnc(SC)nc3)C2=O)cc1,3% (inactive)
14,C=C(CO)CC1CC(O)[C@]2(C)OC3CC4OC5C[C@]6(C)O[C@]7(C)CCC8OC9C[C@]%10(C)OC%11C(C)=CC(=O)OC%11CC%10OC9C[C@@H](C)C8OC7CC6O[C@]5(C)C/C=C\C4OC3CC2O1 (stereo not given in full),4.7% (inactive)
15,O=C(c1ccc(N2CCCCCC2)c([N+](=O)[O-])c1)N1CCC2(CC1)OCCO2,73.2% (active)
16,O=C(c1ccc(N2CCCCC2)c([N+](=O)[O-])c1)N1CCC2(CC1)OCCO2,9.1% (inactive)
17,CC(C)c1oc(=O)cc2c1[C@@H](O)[C@H]1OC(=O)[C@@]3(C)CC[C@@H](O)[C@@]2(C)C13 (stereo not given in full),20% (inactive)
18,O=C(Cn1nc(Cc2cccnc2)c2ccccc2c1=O)N1CCC2(CC1)OCCO2,20.3% (inactive)
19,CC12CC[C@H]3[C@@H](CCC4(O)C[C@H](O)CCC34/C=N/NC(=O)c3ccccc3Cl)C1(O)CCC2C1=CC(=O)OC1 (stereo not given in full),25.4% (inactive)
20,CC1C(OC(=O)CCC(=O)NC(C)(C)CO)O[C@H]2OC3(C)CC[C@H]4[C@H](C)CCC1C24OO3 (stereo not given in full),64.5% (active)
21,C[n+]1c2ccccc2nc2ccc(NCCO)cc21,41.7% (inactive)
22,C=C(C=O)C[C@@H]1C[C@H](O)C2OC3C[C@]4(C)OC5/C=C\CC6OC7C(CC=CCC6OC5CCCC4OC3CC2O1)OC1CC2OC3CC(=O)OC3C[C@@H](C)C[C@@]2(C)OC1C[C@@H]7C (stereo not given in full),58.2% (active)
23,O=C(NCc1cccnc1)Nc1ccc([N+](=O)[O-])cc1,-1.2% (inactive)
24,CCc1ccc(OCC(=O)N2CCN(Cc3ccc4c(c3)OCO4)CC2)cc1,-4.3% (inactive)

row,Structure (SMILES),inhibition
1,CC(Cc1ccsc1)NCc1cn[nH]c1-c1ccc(F)cc1F (stereo not given),10.2% (inactive)
2,O=C(Nc1cccc(OC(=O)N2CCCCC2)c1)N1CCOCC1,-0.1% (inactive)
3,O=C(Nc1ccc(OC(=O)N2CCCC2)cc1)N1CCOCC1,12.5% (inactive)
4,COC(=O)c1nc(-c2ccc3c(n2)C(=O)C(N)=C(OC)C3=O)c(N)c(-c2ccc(OC)c(OC)c2O)c1C,57.2% (active)
5,COc1ccc(-c2nc(CSCC(=O)N3CCC4(CC3)OCCO4)c(C)o2)cc1OC,-11.2% (inactive)
6,CC(=O)Nc1cc(C(=O)N2CCC3(CC2)OCCO3)ccc1S(=O)(=O)c1ccc(C)cc1,52.9% (active)
7,COC(=O)C(C)NC(=S)N1CC2C[C@@H](C1)Cn1c2cccc1=O (stereo not given in full),14.9% (inactive)
8,COc1cc(N2CCOCC2)ccc1/C=C1\C(=O)NC(=O)N(C2CCCCC2)C1=O,12% (inactive)
9,CCOc1ccc(-c2cc(C)[n+](CCN3CCOCC3)c(-c3ccc(OCC)cc3)c2)cc1,21.6% (inactive)
10,O=C(Cn1cc(C(=O)c2ccccc2F)c2ccccc21)NC1CC1,13.6% (inactive)
11,COc1ccc(-c2cc(=NCCCCCC(=O)O)c3cc(C)ccc3o2)cc1,-4.2% (inactive)
12,CCOC(=O)C1=CC(=C2C(=O)N(CC)C(=S)N(CC)C2=O)c2ccccc2O1,18.1% (inactive)
13,CCOc1ccc(-c2cc(C)[n+](CCc3ccc(OC)c(OC)c3)c(-c3ccc(OCC)cc3)c2)cc1,58.6% (active)
14,CC12CC[C@H]3[C@@H](CCC4(O)C[C@H](O)CCC34/C=N/NC(=O)c3ccc(O)cc3)C1(O)CCC2C1=CC(=O)OC1 (stereo not given in full),9.1% (inactive)
15,C[C@H]1C[C@@H](C)C(=O)[C@@H]([C@H](O)CC2CC(=O)NC(=O)C2)C1,73% (active)
16,O=C(c1cc(C(=O)NCc2ccccc2)c(=O)n(Cc2ccccc2)c1)c1cc(Br)ccc1O,2.5% (inactive)
17,CC(Cc1ccccc1)NC(=O)Cc1ccc([N+](=O)[O-])cc1 (stereo not given),4.1% (inactive)
18,C[C@H]1O[C@@H](O[C@H]2[C@@H](O)C[C@H](O[C@H]3[C@@H](O)C[C@H](O[C@H]4CC[C@@]5(C)[C@H](CC[C@@H]6[C@@H]5CC[C@]5(C)[C@@H](C7=CC(=O)OC7)CC[C@]65O)C4)O[C@@H]3C)O[C@@H]2C)C[C@H](O)[C@@H]1O,73.9% (active)
19,CCCNS(=O)(=O)c1ccc(OCC(=O)N2CCN(Cc3ccc4c(c3)OCO4)CC2)cc1,20.9% (inactive)
20,O=c1c2ccccc2nc(/C=C/c2ccc(O)cc2)n1-c1ccccc1O,-2.5% (inactive)
21,CCOc1ccc(N=Cc2c(O)n(Cc3ccccc3)c(=S)[nH]c2=O)cc1,8.4% (inactive)
22,CC(C)c1oc(=O)cc2c1[C@@H](O)[C@H]1OC(=O)[C@@]3(C)C[C@@H](O)[C@@H](O)[C@@]2(C)C13 (stereo not given in full),64.6% (active)
23,CC(C)CNP(=S)(c1ccccc1)C(C)(C)C (stereo not given),10.7% (inactive)
